# Measurements: PubChem BioAssay (NCATS)
# Several values for one entry are separate records, joined by “and”; a condition that tells them apart may be missing. Equal values may be shown once. Records with an inconclusive call do not appear. Values without a mark were called inactive. Activity calls are given as the source filed them. Calls follow the shape of the dose curve; as a rule, active = well fitted cell-killing curve with a large enough effect; inconclusive = small, poorly fitted or top-dose-only effect; inactive = flat fitted curve, though single readings scatter.
# Experiment: Cell Viability - LYMP2-017 (AID 972); also: nearly all actives have a fitted effect of over 55% in size
# Conditions: LYMP2-017 lymphoblastoid cell viability; series mostly up to 92.2 µM; activity change, negative = cytotoxicity: at the top concentration
# Text: NIH Chemical Genomics Center [NCGC]
# NIH Molecular Libraries Screening Centers Network [MLSCN]
# National Institutes of Environmental Health Sciences [NIEHS]
# National Toxicology Program [NTP]
# We have developed a 1536-well cell-based assay for quantitative high throughput screening (qHTS) against a number of cell lines to determine in vitro cytotoxicity of small molecules. This particular assay uses a human lymphoblastoid cell line (LYMP2-017) purchased from Coriell Institute for Medical Research.
# NCGC Assay Protocol Summary:
# The CellTiter-Glo luminescent cell viability assay (Promega) is a homogeneous method to measure the number of viable cells in culture. The end point readout of this assay is based on quantitation of intracellular ATP, an indicator of metabolic activity, using the luciferase reaction. Luciferase catalyzes the oxidation of beetle Luciferin to oxyluciferin and light in the presence of ATP. The luminescent signal is proportional to amount of ATP present.
# Using the CellTiter-Glo luminescent cell viability assay, the amount of cellular ATP was measured in the lymphoblastoid cell line with complete culture medium following compound treatment for 24 hours. The assay was performed in opaque white Kalypsys 1536-well plates. In the screen, tetraoctylammonium bromide was used as positive control. Library compounds were measured for their ability to cause acute toxicity in the cell line, as reflected by a decrease in intracellular ATP levels, in a concentration-dependent manner. […] AC50 values were determined from concentration-response data modeled with the standard Hill equation.
# qHTS protocol for CellTiter Glo lymphoblastoid cellular assay
# [Step] [Parameter] [Value] [Description]
# 1. Reagent; 5 uL; 2500 lymphoblastoid cells/well
# 2. Time; 5 hr; 37 C incubation
# 4. Controls; 23 nL; Tetraoctylammonium bromide 6.4pM to 92 uM
# 5. Time; 24 hr; 37 C incubation
# 6. Reagent; 5 uL; CellTiter Glo reagent
# 7. Time; 30 min; Room Temperature
# 8. Detection; Luminescence; Viewlux plate reader
# Keywords: cell viability, cytotoxicity, lymphoblastoid cell line, luminescence, NTPHTS, NTPHTS_NCGC, NIEHS, DSSTox, MLSMR, MLSCN, NIH Roadmap, qHTS, NCGC
# % is scaled to controls: 0 for no effect and ±100 for the full control effect; potency is read from the fitted curve at half-maximal effect.
Compound,"activity change, negative = cytotoxicity [%]",Potency
C[C@H]1CCC[C@H](O)CCCCCc2cc(O)cc(O)c2C(=O)O1,-0.423,
ClC(Cl)(Cl)Cl,,inactive
Oc1cc(Cl)c(Cl)cc1Cl,-7.03,
C=CCN=C=S,-11.2,
COC1=CC(=O)O[C@@H](/C=C/c2ccccc2)C1,-13.6,
ClCC1CO1 (stereo not given),-16.5,
CCOC(=O)c1ccccc1C(=O)OCC,,inactive
O=[N+]([O-])c1ccccc1,-6.66,
[Cl-].[Cl-].[Hg+2],,1 µM (active)
O=C(O)C(Cl)(Cl)Cl,,inactive
Clc1ccccc1Cl,0.415,
O=C1C2CC=CCC2C(=O)N1SC(Cl)(Cl)Cl (stereo not given),,3.16 µM (active) and 5.01 µM (active)
COc1ccc2c(c1OC)C(=O)OC2C1c2cc3c(cc2CCN1C)OCO3 (stereo not given),-8.24,
[O]=[Cr](=[O])([OH])[O][Cr](=[O])(=[O])[OH],,12.6 µM (active)
CCCCCCCCOC(=O)c1ccccc1C(=O)OCCCCCCCC,-0.432,
ClC=C(Cl)Cl,1.92,
NNC(N)=O,0.909,
C[C@]12CCC(=O)C[C@@H]1CC[C@@H]1[C@@H]2CC[C@]2(C)[C@@H](O)CC[C@@H]12,-9.64,
O=C/C=C/c1ccccc1,,inactive
[O]=[Cd],-2.56,
S=C=S,7.11,
CC(C)Nc1ccc(Nc2ccccc2)cc1,,25.1 µM (active)
O=C1CCO1,5.33,
C[C@H]1CC[C@@H]2[C@@H](C)[C@H]3[C@H](C[C@H]4[C@@H]5CC=C6CC(O[C@@H]7O[C@H](CO)[C@H](O)[C@H](O[C@@H]8O[C@H](CO)[C@@H](O)[C@H](O)[C@H]8O)[C@H]7O[C@H]7O[C@@H](C)[C@H](O)[C@@H](O)[C@H]7O)CC[C@]6(C)[C@H]5CC[C@]34C)N2C1 (stereo not given in full),,50.1 µM (active)
CC(C)(C)c1cc(O)ccc1O,,50.1 µM (active)
CCCCCl,-7.3,
CC(C)CCON=O,-11.4,
O=Cc1ccco1,-11,
O=C1C=CC(=O)C=C1,,50.1 µM (active)
O=CC=O,-7.25,
